From PMC5540273 (PLoS ONE, 2017) come the findings set out here.

SMILES strings stand for the structures.
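Also: KINOMEscan kinase panel screen.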

The experiment concerns T1, ERK1.
T1 construct: gene MAPK3
As to conditions: concentration: 1 μM, replicates: in singlicate; n = 1.
For `CCS(=O)(=O)c1ccc(OC)c(Nc2nccc(-c3c(-c4cccc(NC(=O)c5c(F)cccc5F)c4)nn4ncccc34)n2)c1` [GSK326180], the “%Inh” value amounted to 0%. Regarding `COc1cc(Nc2nccc(-c3c(-c4cccc(NC(=O)c5c(F)cccc5F)c4)nn4ncccc34)n2)cc(OC)c1OC` [GSK327238], the “%Inh” value is on record as 6%. For `COc1ccc(-c2coc3ccc(-c4nnc(SCc5ccc(OC)c(C(F)(F)F)c5)o4)cc23)cc1` the value was 8%; for `Oc1cc(Nc2ccnc3cc(I)ccc23)ccc1F` [GW552771], 0%. For `O=c1[nH]cc(-c2ccc(N3CCOCC3)cc2)c2sc(-c3cn[nH]c3)cc12` [GSK2276055] the value was 0%. For `FC(F)(F)c1ccc(/C=C/c2cncnc2Nc2ccc3[nH]c(Cc4ccccc4)nc3c2)cc1` [GW709199] the value was 0%; for `Nc1ncnc2c1nc(-c1ccccc1)n2-c1ccccc1` [SKF-97293], 12%. In the case of `Cn1cc(-c2ccc3c(c2)CCN3C(=O)Cc2cccc(Cl)c2)c2c(N)ncnc21` [GSK2606590], the “%Inh” value was found to be 0%. For `Cc1ccc(C(=O)Nc2ccc(Nc3ccnc4cc(-c5nccs5)ccc34)cc2O)cc1.Cl` [GW494702] the value was 0%; for `COc1cc(Nc2ncc3c(C)nc(-c4cc5ccccc5[nH]4)n3n2)cc(OC)c1OC` [GW869516], 0%; for `COc1ccc(CNC(=O)NC2CCN(c3ccnc(Nc4ccc(F)cc4)n3)CC2)cc1` [GSK1379788], 0%.

For `CCn1c(-c2nonc2N)nc2c(C#CC(C)(C)O)nc(OC[C@H](N)c3ccccc3)cc21` [GSK943949], the “%Inh” value was 0%. For `Cl.c1ccc(-c2ccc3c(Nc4ccc5[nH]ncc5c4)ccnc3c2)nc1` [GW440137] the value was 10%. For `COc1cccc(-c2ccc3c(NC(=O)C4CC4)n[nH]c3n2)c1` [SB-710903] the value was 0%; for `COc1cccc(C(=O)Nc2cccc(Oc3ccc4nc(NC(=O)C5CC5)cn4n3)c2)c1`, 4%; for `CNC(=O)c1ccccc1Nc1nc(Nc2ccc(N3CCOCC3)cc2)ncc1Cl.Cl` [GSK1576028], 59%. For `O=C(Nc1cccc(Oc2ccc3nc(NC(=O)C4CC4)cn3n2)c1)c1ccccc1C(F)(F)F` the value was 0%; for `Cc1ccc(S(=O)(=O)Nc2ccc(Nc3nccc(Nc4cccc5[nH]ncc45)n3)cc2)cc1` [GSK581271], 0%. Regarding `Cc1cccc(NC(=O)Nc2ccc(Oc3ncnc4ccn(C)c34)cc2)c1`, the “%Inh” value is on record as 0%. For `CC(=O)Nc1nc2cnc(Nc3cc(NC(=O)c4cccc(C5(C#N)CC5)c4Cl)ccc3C)nc2s1` the value was 0%; for `COc1cccc(C2=C(Nc3ccc(Cl)c(C(=O)O)c3)C(=O)NC2=O)c1` [SB-390769], 10%.

As for `CN(C)S(=O)(=O)c1cc(-c2ccc3nccc(-c4cccc(S(N)(=O)=O)c4)c3c2)cnc1N` [GSK1669921], the “%Inh” value is 3%. For `O=C(Nc1ccccc1F)NC1CCN(c2ccnc(Nc3ccc(F)cc3)n2)CC1` [GSK1379800] the value was 3%; for `O=C(Nc1n[nH]c2cc(-c3ccoc3)ccc12)C1CC1` [SB-738481], 0%. For `CSc1cccc2c(-c3ccncn3)c(-c3ccc(F)cc3)nn12` [GW514786] the value was 14%; for `CN(c1ccc(NC(=O)Nc2cc(C(F)(F)F)ccc2F)cc1)c1ccnc(Nc2ccc(S(N)(=O)=O)cc2)n1` [GW809893], 0%; for `O=C(Nc1cccc(-c2nn3ncccc3c2-c2ccnc(Nc3ccccc3)n2)c1)c1c(F)cccc1F` [GSK198271], 0%. For `c1ccc(-c2n[nH]cc2Nc2ccnc3ccccc23)nc1` [GW694077] the value was 0%; for `Cl.Cl.NCC(C(=O)Nc1cc(Br)c(-c2ccnc3[nH]ccc23)s1)c1ccccc1` (stereo not shown) [GSK1269851], 6%. As for `O=C(Nc1cccc(-c2nn3ccccc3c2-c2ccnc(Nc3cccc(C(F)(F)F)c3)n2)c1)c1c(F)cccc1F` [GSK292658], the “%Inh” value was 0%.

In the case of `Cc1ccc(C)c(NC(=O)NC2CCN(c3ccnc(Nc4ccc(F)cc4)n3)C2)c1` (stereo not shown) [GSK1379720], the “%Inh” value is on record as 35%. For `COCCOCCOc1cc2ncc3c4ccc(C#N)cc4[nH]c3c2cc1OC` the value was 9%. As to `CN1CCN(Cc2cccc(-c3ccc4c(Nc5ccc(Oc6ccccc6)cc5)ccnc4c3)c2)CC1` [GW578342], the “%Inh” value is 4%.

For the molecule `Cl.Cl.NCC(NCc1ccc(-c2ccnc3[nH]ccc23)s1)c1ccccc1` (stereo not shown) [GSK1321565], the “%Inh” value was determined as 0%.

For the molecule `Cn1cc(-c2ccc3c(c2)CCN3C(=O)Cc2cccc(F)c2)c2c(N)ncnc21` [GSK2603358], the “%Inh” value worked out at 0%. For `Clc1ccc(-c2nn3ncccc3c2-c2ccnc(Nc3ccc4c(c3)OCCO4)n2)cc1` [GW829116] the value was 0%. For `Nc1ncc(-c2cccnc2)c2scc(-c3ccc4c(c3)CCN4C(=O)Cc3ccccc3)c12` [GSK683281] the value was 0%.
